Data on eight molecules can be found in PubChem BioAssay (NCI).

Compounds without any hit were thinned out: in the full panel of roughly 83,000, 20% have a hit.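 Single-dose data. Exposure time 48 hours. Values below 10 considered active.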 Values without a mark were called inactive. Activity calls are given as the source filed them.

Among the test systems are MOLT-4 leukemia; SR leukemia; RPMI-8226 leukemia; OVCAR-8 ovarian; OVCAR-5 ovarian; OVCAR-4 ovarian; SK-OV-3 ovarian; IGROV1 ovarian; OVCAR-3 ovarian; HS 578T breast; NCI/ADR-RES ovarian; T-47D breast; BT-549 breast; SW-620 colon; MCF7 breast; HCT-116 colon; HCC-2998 colon; KM12 colon; MDA-MB-435 melanoma.
Holding throughout (assay): NCI-60 one-dose screen, 48 h (100 = growth as untreated, 0 = no growth, -100 = all killed)
Common to all, as to settings: 10 µM unless noted

Take `O=[N+]([O-])c1c(Cl)cc(Cl)c([N+](=O)[O-])c1Cl`: the growth was 80.8% in the assay with MOLT-4 leukemia; 69% in the assay with SR leukemia; 90.2% with RPMI-8226 leukemia; 94.7% in the assay on OVCAR-8 ovarian; 115% in the assay with OVCAR-5 ovarian; 112% in the assay on OVCAR-4 ovarian. In addition, the growth in the assay on SK-OV-3 ovarian is 111%; in the assay with IGROV1 ovarian, 100%; in the assay with OVCAR-3 ovarian, 78.3%; with HS 578T breast, 109%; in the assay on NCI/ADR-RES ovarian, 103%; in the assay on T-47D breast, 22.2%. Also, the growth in the assay on BT-549 breast is 114%; with SW-620 colon, 65.6%; with MCF7 breast, 45.9%; in the assay on HCT-116 colon, 88.5%; in the assay on HCC-2998 colon it was 114%; with KM12 colon, -2.82% (active).

Turning to `CC1=CC(=Nc2ccc(N(CCCl)CCCl)cc2)C=C(C)C1=O`, the growth is -21.2% (active) in the assay on MOLT-4 leukemia; -2.28% (active) in the assay on SR leukemia; 9.64% (active) in the assay on RPMI-8226 leukemia; 18.7% in the assay with OVCAR-8 ovarian; 35% with OVCAR-5 ovarian; -35.7% (active) with OVCAR-4 ovarian. Moreover, the growth in the assay on SK-OV-3 ovarian was 49.9%; with IGROV1 ovarian, 21%; in the assay with OVCAR-3 ovarian, -62.5% (active); with HS 578T breast, 26.7%; in the assay with NCI/ADR-RES ovarian, 19.8%; in the assay with T-47D breast, -17.7% (active). In addition, the growth is 52.5% in the assay with BT-549 breast; 35.4% in the assay with MDA-MB-435 melanoma; 3.05% (active) with SW-620 colon; 7.59% (active) with HCT-116 colon; 55.6% in the assay with HCC-2998 colon; 59.8% in the assay with KM12 colon.

For `CCN1C(=O)NC(=O)C(C)(N2C(=O)c3c(F)c(F)c(F)c(F)c3C2=O)C1=O` (stereo not drawn), the growth with MOLT-4 leukemia is -51.3% (active); in the assay with SR leukemia, -64.6% (active); in the assay on RPMI-8226 leukemia, 2.56% (active); with OVCAR-8 ovarian it was 3.31% (active); with OVCAR-5 ovarian, 42.7%; in the assay with OVCAR-4 ovarian, 1.91% (active). The growth was 96.9% in the assay with SK-OV-3 ovarian; -58.8% (active) with IGROV1 ovarian; -89.9% (active) in the assay on OVCAR-3 ovarian; 12.1% with HS 578T breast; 17.9% in the assay on NCI/ADR-RES ovarian; 23.5% with T-47D breast. Besides, the growth in the assay on BT-549 breast was 35.9%; in the assay with MDA-MB-435 melanoma, 21.6%; with SW-620 colon it was -77.9% (active); with HCT-116 colon it was -38.8% (active); with HCC-2998 colon it was 40.8%; in the assay with KM12 colon, -59.7% (active).

Take `C[N+]1(CC#CC[N+]2(C)CCCC2)CCCC1`: the growth in the assay with MOLT-4 leukemia is 103%; in the assay with SR leukemia, 96.7%; in the assay with RPMI-8226 leukemia, 109%; with OVCAR-8 ovarian it was 111%; with OVCAR-5 ovarian, 101%; with OVCAR-4 ovarian, 105%. In addition, the growth in the assay with SK-OV-3 ovarian was 98.3%; in the assay on IGROV1 ovarian it was 105%; with OVCAR-3 ovarian, 102%; in the assay on HS 578T breast, 107%; with NCI/ADR-RES ovarian, 102%; in the assay on T-47D breast, 108%. Further, the growth in the assay on BT-549 breast is 101%; in the assay with MDA-MB-435 melanoma, 104%; in the assay on SW-620 colon it was 107%; with MCF7 breast, 95.5%; in the assay on HCT-116 colon it was 98.4%; with KM12 colon, 102%.

`O=P1(N(CCCl)CCCl)NCCCO1` (stereo not drawn): the growth with MOLT-4 leukemia is 96.8%; in the assay on SR leukemia, 99%; in the assay with RPMI-8226 leukemia it was 103%; with OVCAR-8 ovarian it was 102%; in the assay on OVCAR-5 ovarian, 108%; with OVCAR-4 ovarian, 111%. Further, the growth with SK-OV-3 ovarian is 111%; in the assay with IGROV1 ovarian it was 114%; in the assay with OVCAR-3 ovarian, 121%; with HS 578T breast it was 115%; in the assay with NCI/ADR-RES ovarian, 108%; with T-47D breast, 113%. Moreover, the growth in the assay on BT-549 breast is 106%; in the assay on MDA-MB-435 melanoma, 107%; in the assay with SW-620 colon, 102%; with HCT-116 colon it was 104%; in the assay on HCC-2998 colon, 100%; with KM12 colon, 111%.

As for `CN1CCN(c2ccc(Cl)cc2)CC1`, the growth was 75.6% in the assay with MOLT-4 leukemia; 56.2% with SR leukemia; 110% in the assay with RPMI-8226 leukemia; 72.5% with OVCAR-8 ovarian; 80.5% in the assay on OVCAR-5 ovarian; 98.6% with OVCAR-4 ovarian. Further, the growth was 103% in the assay on SK-OV-3 ovarian; 68% in the assay with IGROV1 ovarian; 125% in the assay with OVCAR-3 ovarian; 101% in the assay with HS 578T breast; 70.1% in the assay on NCI/ADR-RES ovarian; 90% in the assay with T-47D breast. Besides, the growth is 83.2% in the assay with BT-549 breast; 97.8% in the assay with MDA-MB-435 melanoma; 46.5% in the assay with SW-620 colon; 31.4% in the assay on HCT-116 colon; 105% with HCC-2998 colon; 100% with KM12 colon.

Regarding `CC(Oc1ccc(-c2ccccc2)cc1)C(=O)O` (stereo not drawn), the growth in the assay with MOLT-4 leukemia is 104%; in the assay on SR leukemia, 106%; in the assay on RPMI-8226 leukemia it was 101%; with OVCAR-8 ovarian, 103%; in the assay with OVCAR-5 ovarian it was 108%; in the assay with OVCAR-4 ovarian, 101%. Besides, the growth is 105% in the assay on SK-OV-3 ovarian; 103% with IGROV1 ovarian; 111% in the assay on OVCAR-3 ovarian; 110% with HS 578T breast; 104% with NCI/ADR-RES ovarian; 98.4% with T-47D breast. Also, the growth in the assay on BT-549 breast was 106%; in the assay on MDA-MB-435 melanoma, 102%; in the assay on SW-620 colon it was 102%; with HCT-116 colon, 98.5%; in the assay on KM12 colon, 107%.

For `O=[P+](O)c1cccnc1`, the growth in the assay with MOLT-4 leukemia is 109%; in the assay with SR leukemia, 96.4%; with RPMI-8226 leukemia it was 100%; in the assay with OVCAR-8 ovarian, 107%; with OVCAR-5 ovarian, 107%; with OVCAR-4 ovarian it was 107%. In addition, the growth was 103% in the assay on SK-OV-3 ovarian; 111% in the assay on IGROV1 ovarian; 108% in the assay on OVCAR-3 ovarian; 105% with HS 578T breast; 102% in the assay with NCI/ADR-RES ovarian; 88.2% in the assay on T-47D breast. For the same molecule, the growth with BT-549 breast was 116%; in the assay with MDA-MB-435 melanoma, 107%; in the assay with SW-620 colon it was 107%; with HCT-116 colon, 102%; in the assay with HCC-2998 colon, 115%; in the assay with KM12 colon it was 101%.
